Source: PubChem
The list is not random: actives were taken first. Their share in the collection is about 7.9%.
HT1080 IDH1KD tx = toxicity to HT-1080 IDH1 knockdown cells (counter line) | Potency, µM (titrated, usually from 46.1 µM), for the others: at the top dose activity, negative = toxicity, most hits filed as cytotoxic | actives 2% (n = 360,000) | HT-1080 IDH1 knockdown viability, ATP luminescence, 48 h | AID 686971;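 further: 0% = DMSO wells and -100% = cell-free medium wells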
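Using the IDH1-knockdown HT-1080 line run in the same batch and compound series as the NT line, viability after 48 h at 37 °C was determined by CellTiter-Glo luminescence and expressed as % activity.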
HT1080-NT tox = kills 2HG-producing HT-1080-NT fibrosarcoma cells; Potency, µM (series often up to 46.1 µM), inactives show at the top dose activity, negative = less viability, most hits filed as cytotoxic; HT-1080-NT fibrosarcoma viability, CellTiter-Glo ATP luminescence, 48 h; AID 686970; actives 1.6% (n = 360,000);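 further: NT is the 2HG producing partner of a matched IDH1 knockdown line; 0% = DMSO-treated cells and -100% = media-only wells without cells; nearly all actives have a fitted effect of over 55% in size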
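Luminescent CellTiter-Glo readout after 48 hours of compound exposure at 37 degrees C defined viability of HT-1080-NT cells. Activity was normalized to DMSO wells and cell-free media wells; concentration-response curves were fitted and assigned curve classes.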
KB-V1 cytotox = kills drug-selected multidrug resistant KB-V1 cells; KB-V1 MDR cells viability, CellTiter-Glo, 72 h; actives 3.4% (n = 400,000); Potency, µM (series often up to 46.1 µM), actives largely listed as cytotoxic; further: on the % scale 0 is the no-effect control and ±100 the full control effect; nearly all actives have a fitted effect of over 60% in size
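qHTS viability screen in drug-selected KB-V1 MDR cells: 72 h compound treatment at 37 degrees C, ATP luminescence end point.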
SW480 rereplic = inducers of DNA re-replication in SW480 colon cancer cells. AID 624297. Potency, µM (series often up to 46.1 µM), without a hit: at the highest dose re-replication activation, usual class: activators. SW480 DNA re-replication, Hoechst DNA content imaging, 48 h. actives 1.8% (n = 340,000); further: % of control where 0% means no effect; nearly all actives have a fitted effect of over 55% in size
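250 cells/well; 23 nL cpd via pin tool; 48 hr, 37 C, 5% CO2; Hoechst 40 min; imager read of total nuclear intensity, ex 405/em 500-530 nm.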
MCF10A rereplic = induces DNA re-replication in MCF 10a normal breast cells | MCF 10A DNA re-replication, Hoechst nuclear intensity, 48 h | Potency, µM (highest dose often 46.1 µM), inactives show at the highest dose activity, positive = re-replication, usual class: activators | actives 2.9% (n = 350,000) | AID 624296; further: % of control where 0% means no effect; nearly all actives have a fitted effect of over 50% in size
KB-3-1 cytotox = kills parental KB-3-1 adenocarcinoma cells; KB-3-1 viability, CellTiter-Glo ATP luminescence, 72 h; Potency, µM (doses to about 46.1 µM), actives largely listed as cytotoxic; actives 1.4% (n = 400,000); further: on the % scale 0 is the no-effect control and ±100 the full control effect; nearly all actives have a fitted effect of over 60% in size
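Screening of KB-3-1 cells (DMEM, 10% FBS, phenol-red free) ran from lowest to highest compound concentration; after 72 h at 37 °C viability was read luminescently and curves fitted.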
The depositor's hits bear a star; i = inactive; ? = inconclusive; / = no result given. The call rests on the fitted dose curve; in most records, active means well fitted curve in the direction sought with a large enough effect; inconclusive means small, poorly fitted or top-dose-only effect, or another doubt; inactive means no such curve, though single readings can be large; an effect the other way counts as inactive or inconclusive. Potency means the concentration at half of the fitted maximal effect.

SMILES | HT1080 IDH1KD tx | HT1080-NT tox | KB-V1 cytotox | SW480 rereplic | MCF10A rereplic | KB-3-1 cytotox
Cc1oc(-c2ccc3c(c2)OCCO3)cc1C(=O)O | ? | ? | 15µM* | -6% | 14% | ?
NS(=O)(=O)c1ccc(CNC(=O)c2ccncc2)cc1 | 2% | 16% | ? | -15% | -2% | i
CCn1c2ccccc2c2cc(NC(=O)c3cc(OC)cc(OC)c3)ccc21 | 1.5µM* | 1.3µM* | 2.3µM* | 0.65µM* | 1.5µM* | ?
CCOC(=O)CC(=O)Nc1ncnc2c1C(c1ccccc1)c1c(ccc3ccccc13)O2 (stereo not given) | / | / | i | 1% | -18% | i
C/C(=N\Nc1cc(C)nc(-c2ccccc2)n1)c1cccc([N+](=O)[O-])c1 | -10% | 1% | i | 6% | 0.73µM* | i
O=c1c2ccccc2nc2sc(Nc3cccc(C(F)(F)F)c3)nn12 | / | / | i | / | / | i
COCCNc1nc2nonc2nc1N(C)Cc1cccc2cnccc12 | -7% | -21% | i | 4.6µM* | -2% | i
CC1CCCN(S(=O)(=O)c2ccc(N3CCCCS3(=O)=O)cc2)C1 (stereo not given) | / | / | i | / | / | i
COCCNC(=O)CN1C(=O)c2cccnc2Oc2ccc(Cl)cc21 | / | / | i | / | / | ?
O=C(NCCN1CCN(c2cccc(Cl)c2)CC1)c1ccc(CSc2nc3ccncc3[nH]2)cc1 | ? | ? | i | 16% | 18µM* | ?
O=Cc1ccc(O)c2ncccc12 | 3.7µM* | 2.3µM* | ? | 7.3µM* | 1.6µM* | 6.5µM*
Cc1ccc2nc(NCc3ccccc3)c(C#N)cc2c1 | 13% | 14% | i | ? | 15µM* | i
Cc1ccc(S(=O)(=O)Nc2ccc(N(C)S(=O)(=O)c3ccc(C)cc3)cc2)cc1 | ? | -30% | i | 13% | 18% | i
COc1ccc2[nH]c(S(=O)Cc3ncc(C)c(OC)c3C)nc2n1 (stereo not given) | / | / | / | -2% | ? | /
CC(=O)Nc1ccc(NC(=O)C2Cc3c(-c4cccc(NC(C)=O)c4)ccnc3O2)cc1 (stereo not given) | 23% | 0% | i | / | / | i
COC(=O)c1ccc(CNCC(=O)Nc2ccc(C(=O)OC)cc2)cc1 | -2% | 0% | i | 2% | 16µM* | i
COc1ccc(NC(=O)CSc2nnc3c(n2)[nH]c2ccc(S(=O)(=O)N(C)C)cc23)c(OC)c1 | 0% | 6% | / | / | / | /
Cc1ccc(-c2[nH]nc(N)c2N=Nc2ccccc2C)cc1 | 18µM* | ? | ? | ? | ? | ?
CCN(Cc1cccc(S(=O)(=O)O)c1)c1ccc(C(=C2C=CC(=[N+](CC)Cc3cccc(S(=O)(=O)O)c3)C=C2)c2ccc(O)cc2S(=O)(=O)O)cc1 | / | / | i | / | / | i
CC(C(=O)Nc1cccc([N+](=O)[O-])c1)N1CCN(C/C=C/c2ccccc2)CC1 (stereo not given) | -4% | 1% | 3.7µM* | 8% | -2% | i
COc1ccc(-c2onc(C)c2-c2cnn(-c3ccccc3)c2)c(O)c1C | -3% | -13% | i | ? | ? | i
Cc1cccc(NC(=S)NC(=O)c2cccs2)n1 | 5.6µM* | 1.3µM* | ? | 2.9µM* | 1% | i
CCN(CC)c1ccc(/C=C/c2cccc[n+]2C)c(OC)c1 | ? | ? | i | 18µM* | ? | 0.65µM*
Fc1cc(F)c2nc(Nc3nc4cc5c(cc4s3)OCO5)sc2c1 | ? | ? | i | -17% | 15µM* | i
CCOC(=O)C1=C(C)NC2=C(C(=O)C(C(=O)OCC)C(c3ccco3)C2)C1c1ccccc1C (stereo not given) | / | / | i | / | / | i
SMILES | HT1080 IDH1KD tx | HT1080-NT tox | KB-V1 cytotox | SW480 rereplic | MCF10A rereplic | KB-3-1 cytotox
CN(CC(=O)Nc1ccc(Cl)c(C(F)(F)F)c1)C(=O)CCCNC(=O)c1ccc(Cl)cc1 | ? | ? | i | 2% | ? | ?
Cc1cccn2c(=O)c3cc(S(=O)(=O)c4ccccc4)c(=N)n(Cc4ccco4)c3nc12 | 17% | 25% | ? | ? | 3% | i
CN(C)CCCCCCNc1nccc(N2CCN(C)CC2)n1 | / | / | i | / | / | ?
CC1(C(=O)NS(=O)(=O)c2ccc3c(c2)CCO3)CCN1C(=O)C1(c2ccc(Cl)cc2)CC1 (stereo not given) | 20% | 6% | i | / | / | i
O=c1cc(CCl)[nH]c2nc3ccccc3n12 | ? | 18µM* | i | 18µM* | ? | i
Cc1ccc2nc3c(cc(C(=O)NCCCn4ccnc4)n3C)c(=O)n2c1 | ? | 17% | i | ? | 15µM* | i
CCc1ccccc1NC(=O)Cn1cc(S(=O)(=O)N2CCCC2)c(S(=O)(=O)N2CCCC2)c1 | / | / | i | / | / | i
CNC(=O)C1CC(=O)N(CCc2ccc(OC)c(OC)c2)C(=Nc2ccc(F)cc2)S1 (stereo not given) | 1% | 2% | i | ? | 11% | i
O=C(Nc1ccc(Nc2ccccc2)cc1)c1ccc(Cl)cc1 | -25% | -8% | i | 9% | 6% | i
CCCC(=O)NC(c1cccs1)c1cc([N+](=O)[O-])c2cccnc2c1O (stereo not given) | ? | -29% | ? | ? | ? | ?
COc1ccc(-n2nc([N+](=O)[O-])c(=NCCc3ccc(OC)c(OC)c3)n2O)cc1 | -16% | -12% | 2.6µM* | 3% | 3% | i
COc1ccc2nc(NC(=O)c3cc(C)oc3C)sc2c1 | -21% | -18% | ? | -4% | 9% | ?
CC1(C)NC(=O)N(CCCCOc2ccc(Cl)cc2C=O)C1=O | ? | 23µM* | i | ? | 15% | i
CN(C)S(=O)(=O)c1ccc2c(c1)nc(CCC(=O)NCCc1ccc(Cl)cc1)n2C | -9% | 0% | ? | -2% | 14% | i
CNc1snc(C)c1C(=O)OCC(=O)Nc1ccc(C)cc1F | -23% | -9% | 12µM* | -5% | ? | i
Cc1cc(C)nc(-n2nc(C)cc2NC(=O)CN2CCc3ccccc3C2)n1 | 1.6µM* | ? | ? | 12% | ? | i
CCC(c1nnnn1CCc1ccccc1)N(Cc1ccco1)Cc1cc2cccc(C)c2[nH]c1=O (stereo not given) | -15% | -6% | 7.3µM* | -1% | ? | ?
